The campaign covered roughly 360,000 compounds. About 7,500 (2.1%) were called active. Inconclusive results (about 8%) are left out. Calls follow the shape of the dose curve; as a rule, active = well fitted cell-killing curve with a large enough effect; inconclusive = small, poorly fitted or top-dose-only effect, or effect the other way, or another doubt; inactive = no such curve, though single readings can be large or run the other way. What follows is part of a selection rich in actives, with near analogues and random picks from the rest. A call without a number means that no potency is given here.
Potency is read from the fitted curve at half-maximal effect.

The test in a line: qHTS for induction of synthetic lethality in tumor cells producing 2HG: qHTS for the HT-1080-IDH1KD cell line. The following applies: HT-1080 IDH1 knockdown viability, ATP luminescence, 48 h; series mostly up to 46.1 µM. Put shortly:
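After a 2 h attachment period, IDH1KD HT-1080 cells took pin-transferred compound for 48 h at 37 °C; ATP-based luminescence after 10 min room-temperature reagent incubation reported viability.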
Regarding `C/C(=N\NC(=O)c1cc(-c2ccc(O)cc2)nc2ccccc12)c1cccnc1`, the Potency entry is “inactive”.
The value for `CCOC(=O)C1=CC[C@@H](c2ccccc2)N(S(=O)(=O)c2ccc(C)cc2)[C@H]1c1ccc(CC)cc1` was “inactive”; that for `COc1ccc(C(=O)N[C@H](C(=O)NCc2ccccc2)C(C)C)cc1` was “inactive”.
The value for `CC(=O)NC1=NN(C(C)=O)C(C)(c2ccc(Cl)s2)S1` (stereo unspecified) was 2.31 µM (active).
As for `CC1(Oc2ccc(Cl)cc2)CCN(Cc2csc3ccccc23)C1` (stereo unspecified), the Potency result is “inactive”.
The entry for `COc1ccc(CC(=O)N/N=C/c2cc([N+](=O)[O-])cc(Br)c2O)cc1` is “inactive”.
The value for `C[C@@H]1CN([C@H](C)CO)C(=O)CCCn2nncc2CO[C@@H]1CN(C)S(=O)(=O)c1cccc(C#N)c1` was “inactive”; that for `Cc1ccc(NC(=O)COC(=O)CN2CCSC2=O)cc1F` was “inactive”; that for `CCCCC(=O)NC(c1ccc(OC)c(OC)c1)c1ccc2cccnc2c1O` (stereo unspecified) was 2.91 µM (active).
Consider `CS(=O)(=O)N1CCCCC1c1cc(C(=O)NCc2ccccc2)no1` (stereo unspecified), for which the Potency result was “inactive”.
On to `CCCNC(=O)C1(C)CCCN(C(=O)c2cccc(OC(C)=O)c2C)C1` (stereo unspecified), for which the Potency result was “inactive”.
The value for `COc1cccc(C(NC(C)=O)c2nc(-c3ccccc3OC)cs2)c1` (stereo unspecified) was “inactive”; that for `CCOC(=O)Cc1ncccc1C(=O)Nc1ccc(OC(F)(F)F)cc1` was 20.6 µM (active).
On to `COc1ccc(CCNC(=O)c2cnc(Cl)c(Cl)c2)cc1`, for which the Potency entry is “inactive”.
The value for `CCNC(=O)C1(C)CCN(C(=O)c2ccccc2)C1` (stereo unspecified) was “inactive”; that for `c1ccc(Cn2nnc3c(N4CCCCC4)ncnc32)cc1` was “inactive”.
With `C[C@H](CO)N1C[C@H](C)[C@H](CN(C)C(=O)c2ccncc2)OCc2ccccc2-c2c(n(C)c3ccccc23)C1=O`, the Potency result was “inactive”.
As to `CCc1nc2c(OCCOc3ccccc3)cccn2c1N(C=O)Cc1ccc(OC)cc1`, the Potency entry was “inactive”.
The figure for `O=C1c2cccc3c([N+](=O)[O-])ccc(c23)C(=O)N1CC1CCCO1` (stereo unspecified) is 18.4 µM (active).
The value for `CC1(C(=O)NCc2ccccc2)CSCC(=O)N1CCCn1ccnc1` (stereo unspecified) was “inactive”; that for `CNN/C(N=Cc1ccc([N+](=O)[O-])s1)=N\S(=O)(=O)c1cc(C)c(Cl)cc1SCc1ccccc1` was “inactive”.
The entry for `Cc1ccc(S(=O)(=O)NC2CCCCCC2)cc1` is “inactive”; for `Cc1ccc([C@@H]2CC(=O)[C@@H]3CN(S(=O)(=O)c4ccc(C)cc4)[C@H](c4ccccc4F)C[C@@H]3N2S(=O)(=O)c2ccc(Cl)cc2)cc1` it is “inactive”; for `CCCCN1C(=O)C(CC(=O)NCc2cccs2)CC(C(=O)N2CCOCC2)=C1C` (stereo unspecified) it is “inactive”.
`Cc1[nH]n(-c2ccc(Cl)cc2)c(=O)c1/C=N/n1c(C)nc2ccccc2c1=O`: the Potency is 16.4 µM (active).
The value for `CCCCC(=O)N(C)c1c(CC)nc2c(OCc3ccc(S(C)(=O)=O)cc3)cccn12` was “inactive”; that for `COc1ccc(NC(=O)CNC(=O)Cc2ccccc2)cc1OC` was “inactive”; that for `Cc1ccccc1-c1ccc2c(c1)O[C@@H](CN(C)Cc1ccc(C(=O)O)cc1)[C@@H](C)CN([C@H](C)CO)S2(=O)=O` was “inactive”.
The entry for `CCOC(=O)c1cnc(-n2nc(C)cc2C)nc1NNc1cc(C)nc(-c2ccccc2)n1` is “inactive”; for `O=[N+]([O-])c1ccc(CN2CC(N3CC=CC3)CS2(=O)=O)cc1` (stereo unspecified) it is “inactive”; for `CC1CN(C(=O)CCC(=O)NCCCN2CCC(Cc3ccccc3)CC2)c2cc(Cl)ccc2O1` (stereo unspecified) it is 16.4 µM (active).
The value for `COc1ccc(OC)c(C2C3=C(N=c4s/c(=C\c5cccc(O)c5)c(=O)n42)c2ccccc2CC3)c1` (stereo unspecified) was 20.6 µM (active).
Take `COC(=O)[C@]12CCCCC=C1N(Cc1ccc(Cl)cc1Cl)C(=O)[C@H](CC(=O)NCc1cccc3ccccc13)C2`: the Potency result is “inactive”.
The figure for `c1ccc2c(NC3C4CC5CC(C4)CC3C5)nc(N3CCOCC3)nc2c1` (stereo unspecified) is 18.4 µM (active); for `COc1ccc2sc(N(CCCN(C)C)C(=O)c3ccc(S(=O)(=O)N(C)C4CCCCC4)cc3)nc2c1` it is “inactive”.
Take `O=C(N/N=C/c1ccccc1O)/C(=C/c1ccccc1)CCO`: the Potency was 3.26 µM (active).
With `CCCNC(=O)C1(C)CCN(Cc2ccc(Cl)c(Cl)c2)C1` (stereo unspecified), the Potency entry was “inactive”.
Regarding `CS(=O)(=O)Nc1ccc(C2=NN(S(C)(=O)=O)C(c3cccs3)C2)cc1` (stereo unspecified), the Potency result is “inactive”.
The value for `CC(=O)Nc1ccc(C=Cc2ccc([N+](=O)[O-])cc2)cc1` was “inactive”.
The value for `CC1(c2cccc(N)c2)OCCO1` was “inactive”.
The entry for `O=c1[nH]c(N2CCN(Cc3ccc4c(c3)OCO4)CC2)nc2c1CCCC2` is “inactive”; for `COc1cc(NC(=O)c2cncc(-c3ccc(C#N)cc3)c2)cc(C(=O)Nc2cccc(C(F)(F)F)c2)c1` it is “inactive”; for `CCOC(=O)c1c(NC(=O)COC(=O)c2ccc(S(=O)(=O)C(F)F)cc2)sc(C(=O)N(C)C)c1C` it is “inactive”.
`Cc1ccccc1Nc1nc(-c2cccnc2)cs1`: the Potency entry was “inactive”.
In the case of `O=C(C[C@H]1CC[C@H]2[C@@H](COC[C@H](O)CN2C(=O)c2ccccn2)O1)N1CCN(c2ccccc2)CC1`, the Potency entry is “inactive”.
The value for `CCOc1cccc(=O)c2c(C)n(CC3CCCO3)c(C)c12` (stereo unspecified) was “inactive”; that for `CN(C)C(CNC(=O)c1cc2ccccc2o1)c1ccccc1` (stereo unspecified) was “inactive”; that for `COc1cccc(-c2nnc(NC(=O)c3ccc(S(=O)(=O)N(CC(C)C)CC(C)C)cc3)o2)c1` was 2.59 µM (active).
The value for `CCOc1ccc(Cl)cc1-c1cc(C(=O)NCc2cccs2)[nH]n1` was “inactive”; that for `COc1ccc(-c2c(C#Cc3ccccc3)c3ccccc3n2C)cc1` was “inactive”; that for `COC(=O)[C@]12CCCCC=C1N(Cc1ccc3c(c1)OCO3)C(=O)[C@H](CC(=O)NCc1cccs1)C2` was “inactive”.
The entry for `O=C1COc2ccc(S(=O)(=O)Nc3ccc(OC(F)(F)F)cc3)cc2N1` is “inactive”.
`CCCS(=O)(=O)NC(=O)C1(C)CCN(C(=O)c2sccc2C)C1` (stereo unspecified): the Potency result is “inactive”.
Take `COc1ccc(C2=NOC(C(=O)NCc3ccco3)C2)cc1OC` (stereo unspecified): the Potency is 4.47 µM (active).
As to `O=C(NC1=CC(=O)c2ccccc2C1=O)c1ccccc1`, the Potency is 7.31 µM (active).
The value for `CCOc1ccc(CCNC(=O)COC(=O)c2ccc(C)c(S(=O)(=O)N3CCOCC3)c2)cc1OCC` was “inactive”; that for `CCCC(=O)N1CCC1(C)C(=O)NS(=O)(=O)c1ccc(Cl)cc1` (stereo unspecified) was “inactive”; that for `CCn1cc(CN2CCC(n3nccc3NC(=O)CCCc3ccccc3)CC2)c(C)n1` was “inactive”.
The entry for `CC(C)NC(=O)C1(C)CCCCN1Cc1cccc(C(F)(F)F)c1` (stereo unspecified) is “inactive”; for `C[C@@H]1CN([C@@H](C)CO)C(=O)c2cc(NS(C)(=O)=O)ccc2O[C@@H](C)CCCCO[C@H]1CN(C)C(=O)Nc1ccc2c(c1)OCO2` it is “inactive”; for `CN(C)C(=O)c1cccc(-c2cnc3c(NC=O)cc(-c4ccc(F)cc4)cn23)c1` it is 23.1 µM (active).
With `CCc1nc2c(OCCc3cccc(OC)c3)cccn2c1N(C)C(=O)c1ccc(C)cc1`, the Potency result is “inactive”.
The entry for `Oc1ccccc1N1CCN(C(=S)NCc2ccccc2)CC1` is “inactive”; for `CCOc1cc(/C=C(\C#N)c2nc(-c3cccs3)c(NC(C)=O)s2)ccc1O` it is 2.91 µM (active).
For the molecule `Cc1cc(Br)cn2c(Cc3ccccc3C(F)(F)F)c(C3CCCCC3)nc12`, the Potency result is “inactive”.
The value for `COc1cc(C(=O)Nn2c(CC(C)C)nc3ccccc3c2=O)cc(OC)c1OC` was “inactive”; that for `CC(C)(C(=O)NO)c1ccccc1` was “inactive”; that for `CCNC(=O)C1(C)CCCN(Cc2noc(-c3ccccc3OC)n2)C1` (stereo unspecified) was “inactive”.
The entry for `C[C@H]1CN([C@@H](C)CO)C(=O)CCCn2cc(nn2)CO[C@@H]1CN(C)S(=O)(=O)c1ccccc1C#N` is “inactive”; for `O=C1NC(O)CCN1C1CC(O)C(CO)O1` (stereo unspecified) it is “inactive”; for `C[C@H](NC(=O)[C@@H]1CCCN1C(=O)[C@@H]1CCCN1C(=O)c1ccccc1)c1ccccc1` it is “inactive”.
The value for `COc1ccc(CN2CCC(C)(Oc3cccc(F)c3)C2)c2ccccc12` (stereo unspecified) was “inactive”.
In the case of `Cc1cccc(C(=O)OCC(=O)Nc2sccc2C(N)=O)c1C`, the Potency result is “inactive”.
The value for `CCNC(=O)c1cc2c(c(-c3cccc(-c4cncnc4)c3)n1)[C@H](CCO)N(C(C)=O)C2` was “inactive”; that for `CSc1ncc(Sc2ccccc2)c(C(=O)O)n1` was “inactive”; that for `O=C(COC(=O)CCc1c[nH]c2ccccc12)Nc1cccc(Cl)c1` was “inactive”.
For the molecule `COc1cccc(/C=N\NC(=O)C2=NNC(=O)C2C)c1O` (stereo unspecified), the Potency is 25.9 µM (active).
Consider `CCCCN(CCCC)CC(O)Cn1c2ccccc2c(=O)c2ccccc21` (stereo unspecified), for which the Potency result was “inactive”.
The value for `N#Cc1c(NC(=O)CCCl)sc2c1CCCCC2` was 23.1 µM (active); that for `CC1CN(C(=O)c2ccc([N+](=O)[O-])s2)CC(C)O1` (stereo unspecified) was “inactive”; that for `O=C1OCCC1=COCCCCOC=C1CCOC1=O` was “inactive”.

For the origin of these results see PubChem BioAssay AID686971 (National Center for Advancing Translational Sciences (NCATS), 2013).
